Inhibition data for 91 compounds are collected here from PubChem BioAssay AID434962 (The Scripps Research Institute Molecular Screening Center, 2010).

SMILES strings stand for the structures. Screen size: about 320,000 compounds; about 1,300 (0.41%) were called active.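 How the source made its calls: active means percent inhibition above the average of all tested compounds plus 3 SD, set per screening campaign (cut at about 16% in these data); inactive means the rest.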 For the sample, actives were picked, then their nearest neighbours and some compounds at random.

Chain of Insulin-degrading enzyme (Homo sapiens) (P14735 whole entry, looked up): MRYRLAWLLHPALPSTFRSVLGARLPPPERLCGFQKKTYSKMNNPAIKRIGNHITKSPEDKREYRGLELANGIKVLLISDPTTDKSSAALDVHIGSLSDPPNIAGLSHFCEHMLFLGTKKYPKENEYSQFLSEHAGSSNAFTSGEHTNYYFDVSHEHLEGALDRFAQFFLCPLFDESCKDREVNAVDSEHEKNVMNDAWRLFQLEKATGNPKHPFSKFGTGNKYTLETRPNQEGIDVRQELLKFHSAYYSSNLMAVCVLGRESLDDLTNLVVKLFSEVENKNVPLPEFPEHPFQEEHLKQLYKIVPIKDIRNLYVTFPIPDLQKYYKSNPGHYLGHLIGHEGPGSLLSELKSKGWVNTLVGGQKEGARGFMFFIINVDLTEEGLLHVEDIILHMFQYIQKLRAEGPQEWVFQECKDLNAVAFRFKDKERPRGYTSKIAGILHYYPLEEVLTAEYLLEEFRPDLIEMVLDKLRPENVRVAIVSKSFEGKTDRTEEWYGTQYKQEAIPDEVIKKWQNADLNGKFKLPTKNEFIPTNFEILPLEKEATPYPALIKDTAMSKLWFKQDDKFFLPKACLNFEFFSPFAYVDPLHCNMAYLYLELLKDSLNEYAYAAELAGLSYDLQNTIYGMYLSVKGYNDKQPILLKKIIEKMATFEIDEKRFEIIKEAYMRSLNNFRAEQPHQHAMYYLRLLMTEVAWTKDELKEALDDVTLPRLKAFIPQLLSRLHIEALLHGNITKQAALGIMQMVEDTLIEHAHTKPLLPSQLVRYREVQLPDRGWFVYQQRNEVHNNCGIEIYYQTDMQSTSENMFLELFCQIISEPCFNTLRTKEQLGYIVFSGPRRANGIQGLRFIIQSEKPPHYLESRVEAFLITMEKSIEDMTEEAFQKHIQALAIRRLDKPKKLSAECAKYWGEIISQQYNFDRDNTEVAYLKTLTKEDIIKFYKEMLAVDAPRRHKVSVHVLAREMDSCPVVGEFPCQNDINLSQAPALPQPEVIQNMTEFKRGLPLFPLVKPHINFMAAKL

The assay concerns the target Insulin-degrading enzyme (Homo sapiens) (UniProt P14735). In words: cellular IDE Abeta-cleavage inhibition – fluorescence polarization, HEK cells, FAbetaB substrate, primary screen (AID 434962).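 Further: IDE supplied by intact live HEK cells; FP after avidin binding of uncleaved biotin substrate so inhibition keeps polarization high; 0% = DMSO wells and 100% = 60 µM reference IDE inhibitor Ii1.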 The following applies: at 5.59 µM, active compounds read high. (Fluorescence polarisation rises when a labelled molecule tumbles more slowly, as on binding a larger partner.)
Regarding `COc1cccc2cc(C(N)=O)/c(=N\NC(=O)c3ccccc3)oc12`, the inhibition – broadly, the relative decrease from the control value, in per cent – was -0.22% (inactive).
As to `C=CCSc1nc2c(c(=O)[nH]c(=O)n2C)n1Cc1ccccc1`, the inhibition was -11.6% (inactive).
On to `Cn1ncc2c(N3CCCCC3)nc(NCCCO)nc21`, for which the inhibition is 4.87% (inactive).
With `CCCCc1ccc(NC(=O)NCc2cccnc2)cc1`, the inhibition was 4.26% (inactive).
As for `C[n+]1ccc(/C=C/c2c[nH]c3ccccc23)cc1`, the inhibition is 23.9% (active).
As for `O=C(NNC(=O)c1ccc(-c2ccccc2)cc1)Nc1ccccc1`, the inhibition was 2.17% (inactive).
Consider `N#C/C(=C\c1ccc(N2CCOCC2)o1)C(=O)N1CCOCC1`, for which the inhibition was 20.9% (active).
Consider `CCOC(=O)CNc1nc(Cl)nc(Nc2ccc(OC)cc2OC)n1`, for which the inhibition is -1.6% (inactive).
Regarding `CC(C)OCCCNc1ncnc2c1[nH]c1ccc(F)cc12`, the inhibition was 27.3% (active).
With `CC(NC(=O)C(C)(C)C)C(c1cccs1)N1CCN(Cc2ccccc2)CC1` (stereo unspecified) the figure was -2.35% (inactive); with `CN(C)CCCNC(=O)/C=C/c1ccc(OCc2c(F)cccc2Cl)cc1`, 5.4% (inactive); with `CN1CCNC(=O)C1CC(=O)NCCC1=CCCCC1` (stereo unspecified), 1.39% (inactive).
For the compound `CC1=CC(C)(C)Nc2ccc(OC(=O)CN3C(=O)C4CCCCC4C3=O)cc21` (stereo unspecified), the inhibition was 23.6% (active).
With `Cc1c(C(=O)Nc2cccc(-c3nnc4n3CCCCC4)c2)oc2ccccc12`, the inhibition is 17.2% (active).
Regarding `CN(C)c1ccc(C=C2C(=O)OC3(CCCC3)OC2=O)cc1`, the inhibition was 0.68% (inactive).
As to `COc1ccc(N2CCN(Cc3ccc(Br)s3)CC2)cc1`, the inhibition was -4.53% (inactive).
Consider `Cc1cc(C(=O)NCCc2ccc(Cl)cc2)c(C)o1`, for which the inhibition is -1.15% (inactive).
Turning to `O=C(Nc1ccc(Cl)c(Cl)c1)N1CC=C(c2ccccc2)CC1`, the inhibition is 19.1% (active).
As for `CCOc1cc(C(=O)Nc2ncccn2)cc(OCC)c1OCC`, the figure is -0.15% (inactive); as for `COC(=O)c1ccc(/C=C/c2c(-c3ccc(OC)cc3)sc3ccccc23)cc1`, 1.82% (inactive); as for `Cc1csc(=O)n1CCC(=O)OCC(=O)NNC(=O)c1ccc(Br)cc1`, -2.19% (inactive).
`CC(=O)c1ccc(S(=O)(=O)Nc2ccc(-c3ccc4nncn4n3)cc2)cc1`: the inhibition is 2.89% (inactive).
Consider `C=CCOc1cccc(C2C(C(=O)c3ccc(C)o3)=C(O)C(=O)N2CCCn2ccnc2)c1` (stereo unspecified), for which the inhibition was 1.55% (inactive).
On to `N#C/C(=C/c1ccc(N2CCOCC2)o1)C(=O)N1CCOCC1`, for which the inhibition was 14.4% (inactive).
With `COc1ccc(CNC(=O)/C(C#N)=C/c2cccc(OC)c2OC)cc1`, the inhibition is 2.96% (inactive).
For `CCOC(=O)c1cc(NC(=O)c2ccc(Cl)cc2)c(=O)oc1-c1ccccc1`, the inhibition is 1.63% (inactive).
For the compound `COCc1[nH][nH]c(=O)c1C=Nc1ccc(F)cc1F`, the inhibition was 1.29% (inactive).
As for `Cc1ccccc1Nc1nnc(SCC(=O)c2cc3ccccc3o2)s1`, the figure is 18.7% (active).
With `COc1ccccc1N(C)S(=O)(=O)c1ccc(C(=O)NC2CCCCCC2)cc1`, the inhibition is -1.04% (inactive).
In the case of `CC(=O)NCCc1ccc(S(=O)(=O)N(C)C2CCS(=O)(=O)C2)cc1` (stereo unspecified), the inhibition is -0.05% (inactive).
With `O=C(Oc1ccc(Br)cc1)c1cccnc1` the figure was 1.44% (inactive).
Turning to `CC(=O)Oc1cccc(C(=O)Nc2ccccc2NC(=O)c2cccc(OC(C)=O)c2)c1`, the inhibition is -2.81% (inactive).
Turning to `CCCCOC(=O)c1ccc(NC(c2ccc(C)cc2)P(=O)(OC)OC)cc1` (stereo unspecified), the inhibition is 7.2% (inactive).
For `Cc1ccnc(-n2sc3ccccc3c2=O)n1`, the inhibition is 57.8% (active).
Turning to `COc1cccc(/C=C/C(=O)OCC(=O)N2CCCc3ccccc32)c1`, the inhibition is 0.1% (inactive).
Turning to `CC(C)C(=O)Nc1c(O)c2ccccc2[nH]c1=O`, the inhibition was -1.36% (inactive).
For `O=C(C1=C[C@H](c2ccc(C(F)(F)F)cc2)C[C@H](OCc2ccc(CO)cc2)O1)N1CCN(Cc2ccccc2)CC1`, the inhibition is -1% (inactive).
Regarding `Cn1cncc1C#Cc1c(-c2ccsc2)sc2ccccc12`, the inhibition was 2.04% (inactive).
In the case of `Cc1ccccc1NC(=O)Cc1nc(COC(=O)c2ccc(C(F)(F)F)cc2)cs1`, the inhibition was 7.39% (inactive).
On to `Clc1ccccc1-c1cc(COc2ccc3ccccc3c2)no1`, for which the inhibition is 3.18% (inactive).
Turning to `CC1=CC2=NC(=O)/C(=C/c3coc4ccccc4c3=O)C(=N)N2O1`, the inhibition is 62.1% (active).
As to `Cc1cc(OCC(=O)N2CCN(c3ncccn3)CC2)ccc1Cl`, the inhibition is -0.8% (inactive).
As to `O=C(Nc1ccc(O)cc1)c1ccc(NC(=O)c2ccco2)cc1`, the inhibition was 3.06% (inactive).
Take `FC(F)(F)Oc1ccc(-c2cn3cccnc3n2)cc1`: the inhibition is 6.48% (inactive).
`COc1ccc(N2CCN(C(=O)/C(C#N)=C/c3ccccc3)CC2)cc1`: the inhibition was 17.7% (active).
Consider `Cc1c(CN2CC[C@@H](N3CCN(c4ccccn4)CC3)[C@H](O)C2)[nH]c2ccc(F)cc12`, for which the inhibition was -1.68% (inactive).
Regarding `Cc1ccc(Cn2cc(C(=O)NN)c(=O)c3ccc(F)cc32)cc1`, the inhibition is 0.01% (inactive).
Turning to `CCN(CC(=O)Nc1c(F)cccc1F)C(=O)C1CCC1`, the inhibition is -0.82% (inactive).
Regarding `Cc1cc2c(cc1S(=O)(=O)NCc1ccc(Cl)cc1)OCC(=O)N2`, the inhibition was 5.28% (inactive).
As to `CC1(C)Cc2cccc(OCC(=O)N3CCN(c4ccc([N+](=O)[O-])cc4)CC3)c2O1`, the inhibition was 18.8% (active).
With `O=[N+]([O-])c1ccc(N(CCO)Cc2ccccc2)c([N+](=O)[O-])c1`, the inhibition was 0.66% (inactive).
As for `CNC(=O)/C(C#N)=C/c1c(F)cccc1Cl`, the inhibition was -1.39% (inactive).
For the compound `O=C1CCN(CCCc2ccccc2)CCN1CCO`, the inhibition was 9.53% (inactive).
Consider `NS(=O)(=O)c1cccc(NC(=O)CC23CC4CC(CC(Br)(C4)C2)C3)c1`, for which the inhibition was 2% (inactive).
As to `O=C(/C=C(O)/C=C/c1ccc(O)cc1)/C=C/c1ccc(O)cc1`, the inhibition was 138% (active).
With `Cc1ccc(CSCC(=O)N(C)CC(=O)Nc2cccc(F)c2)cc1`, the inhibition is 5.39% (inactive).
As for `O=C(C1=C[C@H](c2coc3ccccc3c2=O)C[C@H](OCc2ccc(CO)cc2)O1)N1CCOCC1`, the figure is 4.19% (inactive); as for `COc1ccc(Br)cc1C(=O)NC(=S)Nc1cc(-c2nc3ccccc3[nH]2)ccc1C`, 24.5% (active); as for `O=C(Nc1ccnn1C1CCN(C/C=C/c2ccc(F)cc2)CC1)C1CCCC1`, -2.53% (inactive).
As to `N#Cc1c(N2CCCCC2)nc(N)c2c(N)nc(SCC(=O)O)cc12`, the inhibition was 7.07% (inactive).
For the compound `Cc1ccnc(N2CCCC(C(=O)NC3CC3)C2)n1` (stereo unspecified), the inhibition is 1.69% (inactive).
Regarding `CCN(CC)C(=O)C(=O)Nc1cccc(Br)c1`, the inhibition was 1.91% (inactive).
Regarding `Cc1cc([N+](=O)[O-])c(N2CCC[C@@H]2C(=O)O)c([N+](=O)[O-])c1`, the inhibition was 3.34% (inactive).
Take `Cc1ccc(-c2cc(C(=O)N3CCc4ccccc4C3)no2)cc1`: the inhibition was -0.51% (inactive).
Turning to `CN(C(=O)COC(=O)c1ccc(Br)o1)c1c(N)n(Cc2ccccc2)c(=O)[nH]c1=O`, the inhibition is 5.15% (inactive).
With `CC1C=CCC2C(=O)N(c3cccc(C(=O)N4CCCCCC4)c3)C(=O)C12` (stereo unspecified) the figure was -1.29% (inactive).
For `Cc1ccc2nc(/C(C#N)=C\c3ccc(OC(=O)c4cccs4)cc3)[nH]c2c1`, the inhibition is 6.77% (inactive).
For the compound `CN(C(=O)c1cccc(NC(=O)Cc2cccc([N+](=O)[O-])c2)c1)C1CCCCC1`, the inhibition was -2.48% (inactive).
For the compound `C=CCC1=C/C(=C\c2c(N)n3nc(CC(=O)N4CCOCC4)sc3nc2=O)C=C(OC)C1=O`, the inhibition is 68.9% (active).
Turning to `CC(C)(C)OC(=O)N[C@H](C(=O)OC(C)(C)C)c1ccc(Br)cc1`, the inhibition was 2.45% (inactive).
With `O=C(COC(=O)CCc1ccc(S(=O)(=O)N2CCOCC2)cc1)Nc1cccc(Cl)c1` the figure was 1.15% (inactive); with `COC(=O)c1cc(C(=O)OCC(=O)Nc2cc(C)on2)cc([N+](=O)[O-])c1`, 0.35% (inactive).
In the case of `CC(=O)N1CCSc2ccc(S(=O)(=O)N3CCC(C)CC3)cc21`, the inhibition was 2.25% (inactive).
For the compound `Cc1ccc2c(c1)c1ncn(CCC3=CCCCC3)c(=O)c1n2C`, the inhibition is 4.46% (inactive).
As for `Cc1c(C)c2ccc(OCC(=O)N3CCC(C(=O)O)CC3)c(C)c2oc1=O`, the figure is 9.3% (inactive); as for `CCOC(=O)N1CCN(C(=O)CSc2nc(=O)n3cccc(C)c3n2)CC1`, -1% (inactive); as for `CCc1ccc(N(C(=O)c2csnn2)C(C(=O)NC2CCCCC2)c2ccncc2)cc1` (stereo unspecified), 3.98% (inactive).
Take `CCOC(=O)c1nn(-c2cccc(C)c2)cc1C(=O)c1ccccc1`: the inhibition was -1.22% (inactive).
As for `CC1CCCC(NC(=O)COC(=O)[C@@H]2CC(O)CN2S(=O)(=O)c2ccc3c(c2)OCCO3)C1C` (stereo partly specified), the inhibition was 2.16% (inactive).
As for `COc1cc(/C=C(\C#N)c2nc3c(s2)CC(C)CC3)ccc1O` (stereo unspecified), the inhibition is 89.3% (active).
Regarding `Cc1ccc(NC2CCCN(C(=O)CCC3(C)CC3)C2)cc1C` (stereo unspecified), the inhibition is 2.09% (inactive).
In the case of `CC(=O)Nc1ccc(S(=O)(=O)N2CCN(CCCOc3cc(C)ccc3C)CC2)cc1`, the inhibition is -1.56% (inactive).
`Nc1c(C(=O)c2cccs2)sc2nsc(SCCN3CCCCC3)c12`: the inhibition is 23% (active).
As for `CN1CCC(=NNC(=O)c2ccc(N(Cc3ccc(Cl)cc3)S(C)(=O)=O)cc2)CC1`, the figure is 8.43% (inactive).
With `O=C(CN1C(=O)C2C3CCC(C3)C2C1=O)Oc1ccc2ccccc2c1` (stereo unspecified) the figure was -0.24% (inactive); with `CN(C)c1ccc(/C=C2\NC(=S)N(Cc3ccccc3)C2=O)cc1`, 99.8% (active).
As for `O=C(CSc1ncnc2sccc12)N1CCN(C(=O)c2cccs2)CC1`, the inhibition is 3.13% (inactive).
Consider `Cc1cc2[nH]ncc2cc1NC(=S)NC(=O)c1ccccc1`, for which the inhibition is -2.99% (inactive).
For the compound `Cc1c(C(=O)Nc2cccc(S(=O)(=O)N3CCOCC3)c2)oc2ccccc12`, the inhibition is -1.96% (inactive).
As for `O=C(O)/C=C/c1ccc(OCCCF)cc1`, the figure is -0.17% (inactive).
For `O=C(c1cccc(Br)c1)N1CCN(C2=NS(=O)(=O)c3ccccc32)CC1`, the inhibition was -5.26% (inactive).
